Six1-Eya2 inh – blocks human Six1 binding to Eya2; AlphaScreen GST-Six1/His-Eya2 binding, biochemical; stronger effect = lower value; activity change, % (no concentration beside the values); 360,000 compounds, 0.56% hits; Q15475+O00167; AID 651725; in the data active = activity change below about -65%; inconclusive = mostly about -30% to -63%; note: % is set by controls: 0 for no effect and ±100 for the full control effect
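AlphaScreen luminescence read after one hour at 37 °C in darkness. Pin-transferred compounds met GST-Six1 and His-Eya2 protein (5X stock 250 nM/500 nM) plus glutathione donor and Ni-chelate acceptor beads (5X, 50 ug/mL).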
BAZ2B inh – inhibitors of human BAZ2B bromodomain. Q9UIF8. AlphaScreen BAZ2B-H3K14Ac peptide displacement. Potency, µM (doses to about 114 µM), without a hit: top-dose activity change, negative = inhibition, hits mostly inhibitors. 360,000 compounds, 4.4% hits. AID 504333; note: potency is the fitted concentration of half-maximal effect; % is set by controls: 0 for no effect and ±100 for the full control effect; nearly all actives have a fitted effect of over 60% in size
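BAZ2B 50 nM plus b-H3(5-23)K14Ac 50 nM, PBS pH 7.4/0.01% Tween-20, 30 min RT; compound added (max 110 uM), 30 min RT; streptavidin donor/Ni-chelate acceptor beads 10 ug/mL final, 20 min dark; AlphaScreen read.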
G9a inh – inhibitors of human histone lysine methyltransferase G9a; Potency, µM (top dose mostly 102 µM), for inactives: at the top dose activity, negative = inhibition, hits mostly inhibitors; 350,000 compounds, 8.8% hits; AID 504332; G9a H3K9 monomethylation, AlphaScreen, 2 h; note: potency is the fitted concentration of half-maximal effect; % is set by controls: 0 for no effect and ±100 for the full control effect; nearly all actives have a fitted effect of over 75% in size
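Quantitative HTS format: methyltransferase activity on a biotin-tagged H3K9 peptide is measured by AlphaScreen, using a rabbit anti-monomethyl-H3K9 antibody with streptavidin donor and anti-IgG acceptor beads. Final levels are 20 nM enzyme, 500 nM peptide, 20 uM SAM; 2 h RT.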
JMJD2A Tudor – inhibitors of human JMJD2A Tudor domain; O75164; AlphaScreen JMJD2A-Tudor / H3K4me3 peptide binding; Potency, µM (titrated, usually from 114 µM), inactives show top-dose activity change, negative = inhibition, usual class: inhibitors; 390,000 compounds, 4.4% hits; note: potency is the fitted concentration of half-maximal effect; % is set by controls: 0 for no effect and ±100 for the full control effect; nearly all actives have a fitted effect of over 50% in size
Target sequence (O75164 whole entry, looked up, the tested form may be a part): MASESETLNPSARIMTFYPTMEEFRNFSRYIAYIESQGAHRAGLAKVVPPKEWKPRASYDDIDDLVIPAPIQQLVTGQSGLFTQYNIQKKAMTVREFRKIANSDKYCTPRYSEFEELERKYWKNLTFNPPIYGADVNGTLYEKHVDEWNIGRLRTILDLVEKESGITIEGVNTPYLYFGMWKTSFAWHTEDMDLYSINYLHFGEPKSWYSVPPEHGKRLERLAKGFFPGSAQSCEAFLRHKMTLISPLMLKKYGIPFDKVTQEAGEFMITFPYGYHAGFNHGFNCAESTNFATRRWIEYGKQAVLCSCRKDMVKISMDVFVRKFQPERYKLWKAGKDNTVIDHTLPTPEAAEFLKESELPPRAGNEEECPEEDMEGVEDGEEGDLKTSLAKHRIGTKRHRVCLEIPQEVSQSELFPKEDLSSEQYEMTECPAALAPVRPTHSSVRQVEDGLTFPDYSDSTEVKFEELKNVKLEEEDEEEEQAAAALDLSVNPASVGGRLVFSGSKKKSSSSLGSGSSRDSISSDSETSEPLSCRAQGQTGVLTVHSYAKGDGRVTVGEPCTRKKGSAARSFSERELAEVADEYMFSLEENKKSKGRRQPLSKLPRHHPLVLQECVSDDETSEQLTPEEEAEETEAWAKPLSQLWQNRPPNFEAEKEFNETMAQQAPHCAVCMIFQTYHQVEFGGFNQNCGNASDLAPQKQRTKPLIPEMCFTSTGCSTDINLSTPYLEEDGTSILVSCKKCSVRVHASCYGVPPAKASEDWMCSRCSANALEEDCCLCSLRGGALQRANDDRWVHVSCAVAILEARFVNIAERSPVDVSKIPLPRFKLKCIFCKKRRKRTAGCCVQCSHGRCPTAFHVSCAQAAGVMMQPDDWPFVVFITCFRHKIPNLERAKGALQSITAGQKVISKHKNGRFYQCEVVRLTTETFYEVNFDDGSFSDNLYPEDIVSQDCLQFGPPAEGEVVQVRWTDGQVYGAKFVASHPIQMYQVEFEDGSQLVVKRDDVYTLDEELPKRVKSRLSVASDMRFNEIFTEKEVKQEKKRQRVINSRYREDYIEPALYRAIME
CtBP-E1A inh – inhibitors of CtBP/E1A interaction. AlphaScreen GST-E1A/His-CtBP binding, 1536-well; stronger effect = lower value. activity change, % (test concentration not listed). 340,000 compounds, 0.49% hits. AID 651724; in the data active = activity change below about -65%; inconclusive = mostly about -30% to -63%; note: % is set by controls: 0 for no effect and ±100 for the full control effect
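Steps: dispense buffer (Tris pH 8.0, NaCl 300 mM, TCEP 1 mM, BSA, Tween 20); add 5X protein mix (GST-E1A, His-CtBP, 125 nM each); pin 23 nL compound; 2 h at 37 °C, dark; add 5X beads (50 ug/mL); 1 h; read.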
HP1b chromo inh – blocks HP1-beta chromodomain binding to methylated histone tails | AlphaScreen HP1-beta / biotin-H3K9me3 peptide binding | Potency, µM (top dose mostly 114 µM), inactives show at the top dose activity change, negative = inhibition, actives largely listed as inhibitors | 390,000 compounds, 0.56% hits; note: potency is the fitted concentration of half-maximal effect; nearly all actives have a fitted effect of over 70% in size
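Compound inhibition of the preformed complex between 50 nM HP1-beta and 50 nM biotinylated H3K9me3 peptide was read by AlphaScreen. Buffer was PBS pH 7.4 with 0.01% Tween-20. Incubations ran 30 min at room temperature, with 10 ug/mL donor/acceptor beads.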
An asterisk follows results filed as active; u = inconclusive; x = not tested or not shown; [ ] = dose if it differs, or a comment. Sampled rows, rich in hits. Any-hit rate of the full collection: about 10%. Unless noted, calls come from the whole dose curve; as a rule, active = well fitted inhibition curve with a large enough effect; inconclusive = small, poorly fitted or top-dose-only effect; inactive = no such curve, though single readings can be large or run the other way.

SMILES	Six1-Eya2 inh	BAZ2B inh	G9a inh	JMJD2A Tudor	CtBP-E1A inh	HP1b chromo inh
COc1ccccc1CCC(=O)OCC(=O)Nc1ccc(C(N)=O)cc1	-8	-13%	-6%	3%	-1	22%
COc1ccc(OC)c(CN2C(=O)CCC2(C)c2nnnn2-c2c(C)cccc2C)c1 (stereo not drawn)	-1	x	x	x	3	x
CN(C)c1cc(-c2ccc(Br)cc2)oc(=O)c1Cl	-20	u	50µM*	-9%	-5	15%
O=C(NCCc1csc(-c2cccnc2)n1)c1cccc(C(F)(F)F)c1	x	-7%	3%[59 µM]	1%	x	5%[57 µM]
CCOc1ccccc1C=NNC(=O)C(=O)NN=Cc1ccccc1OCC	3	x	x	-10%	-2	30%
CC(C)CNC(=O)C1CCN(Cc2ccc(OCc3ccccc3)cc2)CC1	-5	u	u	1.1µM*	-3	u
COc1cccc(C(=O)NCC2(c3ccc(OC)c(OC)c3)CCCC2)c1	-2	-7%	x	-17%	-3	23%
c1ccc2c(c1)nnn2Cc1nnc2sc(-c3ccc4c(c3)OCCO4)nn12	-1	-1%	u	-29%	15	-36%
CN1CCN(c2ccc(NC(=O)Cc3ccccc3)cc2)CC1	4	-2%	-30%[12.7 µM]	-13%	-3	1%
CCOc1ccccc1N1CC(C(=O)N2CCc3ccccc32)CC1=O (stereo not drawn)	-2	-22%[57.1 µM]	65%[59 µM]	1%	4	23%
O=C1c2ccccc2C(c2nnnn2Cc2ccccc2)N1Cc1ccco1 (stereo not drawn)	8	x	x	x	2	x
CCn1c(-c2csc(C(C)C)c2)n[nH]c1=S	6	-10%	1.6µM*	10µM*	3	u
CCOC(=O)c1[nH]cnc1C(=O)Nc1ccc(F)cc1	-20	u	45µM*	-26%	3	38%
CC1(C)Cc2c(cnn2-c2ccc(F)cc2)C(NC(=O)C2=NNC(=O)CC2)C1 (stereo not drawn)	-2	-2%	13%	16µM*	2	13%
CS(=O)(=O)Nc1cccc(C2=NN(C(=O)c3ccccc3Cl)C(c3ccccc3O)C2)c1 (stereo not drawn)	-7	-39%	17%[59 µM]	-19%	0	23%
CC1CN(S(=O)(=O)c2cccc(C(=O)OCCOc3ccccc3)c2)CC(C)O1 (stereo not drawn)	4	6%	5%[12.7 µM]	16%	23	47%
CCCOC(=O)c1cc(-c2ccc(/C=C3/C(=O)N(C)C(=O)C(C#N)=C3C)o2)ccc1Cl	-4	x	x	56µM*	-2	u
CS(=O)(=O)c1ccccc1C(=O)Nc1cc2c(cc1C(=O)O)OCCCO2	17	3%	50µM*	-30%	-1	20%[57 µM]
CC(C)CN(C(=O)CN(C)C(=O)c1ccco1)c1c(N)n(CC(C)C)c(=O)[nH]c1=O	6	15%	50µM*	-1%	-4	19%
CC(=O)c1ccc2c(c1)Nc1ccccc1S2	6	4%	2.8µM*	-7%[57.1 µM]	1	-1%
O=c1cc(CN2CCN(Cc3ccccc3)CC2)c2cc3c(cc2o1)CCC3	-1	-33%	u	-5%	-5	11%
CS(=O)(=O)N(Cc1ccccc1)c1ccc(C(=O)Nc2cccc(Cl)c2)cc1	x	-4%	-4%[59 µM]	-18%	x	35%
CCOCCCNCc1ccc(Cl)cc1	2	71µM*	11µM*	1.1µM*	2	u
Cc1ccc(C(C)C)c(OCC(=O)Nc2c(C(=O)c3ccccc3)oc3ccccc23)c1	x	3%	-9%[59 µM]	19%	x	80%
Cc1cc2ccccn2c1C(=O)c1cccc([N+](=O)[O-])c1	-27	u	40µM*	-18%	u	u
SMILES	Six1-Eya2 inh	BAZ2B inh	G9a inh	JMJD2A Tudor	CtBP-E1A inh	HP1b chromo inh
CN(C)c1ccc(C(=O)OCC(=O)Nc2ccc(S(N)(=O)=O)cc2)cc1	5	x	u	56µM*	15	u
Cc1ccccc1CNC(=O)C(=O)NCC1OCCCN1S(=O)(=O)c1ccc(F)cc1C (stereo not drawn)	-4	-7%	u	-15%	2	21%
CCN(CCCNC(=O)COc1cc(=O)n(CC)c2ccccc12)c1ccccc1	-19	u	11µM*	u	-10	-5%
N#Cc1ccc(-c2csc(NC3=NCCCCC3)n2)cc1	-17	-3%	-7%[59 µM]	-15%	-22	51%
CN1C(=O)CCC1c1cccnc1 (stereo not drawn)	x	x	28%[12.7 µM]	x	x	x
COCCOC(=O)/C(C#N)=C/c1cn(Cc2ccccc2)nc1-c1cccnc1	3	79µM*	u	35µM*	7	16%
Cc1cc(=O)[nH]c(SCc2cn3ccccc3n2)n1	20	-18%	50µM*	-7%	-16	32%
CC(=O)NC(=O)NC1OC(=O)C(Cl)=C1Cl (stereo not drawn)	-3	3%	40µM*	2%[57.1 µM]	-15	36%
CCCCC(Sc1ccc2nnc(-c3ccccn3)n2n1)C(=O)O (stereo not drawn)	x	x	x	u	x	-5%[57 µM]
CSc1ccc(Nc2nn(-c3ccc(OC(F)(F)F)cc3)nc2C(C)=O)cc1	x	2%	8%[59 µM]	-20%	x	5%
N#Cc1ccc(CN2CCN(C(=O)c3cn(Cc4ccccc4)nc3-c3cccnc3)CC2)cc1	-1	1%	u	-15%	0	27%
CCCc1nc(C)cc(N2CCN(c3ccccc3)CC2)n1	13	-33%	50µM*	-20%	3	47%
CCOc1ccc(NC(=O)c2cnn3c2NC(C)=C(C(=O)Nc2ccc(Cl)cc2)C3c2ccc(OC)c(OC)c2)cc1 (stereo not drawn)	x	-3%	4%[59 µM]	-10%	x	13%
Cc1cccc(NC(=O)C2CCCC2)c1	5	13%	25%[59 µM]	-4%	5	19%
Cc1nc2sccn2c(=O)c1S(=O)(=O)NCc1ccc(F)cc1	x	1%	12%[59 µM]	11%	x	41%
CC1CN(Cc2ccccn2)CCC1=O (stereo not drawn)	1	-15%	7.9µM*	-4%	3	13%
CCCCN1C(=O)/C(=C/C=C2/CC(C)(C)CN2C)SC1=S	-18	8.9µM*	u	u	9	u
Cc1ccc(NC(=O)COc2coc(CN3CCc4ccccc4C3)cc2=O)c(C)c1	4	-29%	50µM*	-14%	3	40%
CCCC1=NN2C(=N)/C(=C\c3ccc(SCc4ccco4)o3)C(=O)N=C2S1	-23	45µM*	8.9µM*	50µM*	-20	u
C#CCOCCOCCOCCNc1nc(N2CCN(C(=O)CCCCCCCCCCNC(=O)[C@@H](CCC(=O)O)n3cc(CCCCCN)nn3)CC2)nc(N2CCN(C(=O)CCCCCCCCCCNC(=O)[C@H](CCCCN)n3cc(C[C@@H](C)CC)nn3)CC2)n1	-6	u	-16%[2.33 µM]	56µM*	-7	-3%
COc1ccc(-c2[nH]c(-c3cccc(OC)c3)nc2SCC(=O)Nc2ccc3c(c2)OCO3)cc1	x	u	10µM*	u	x	u

Screening results deposited in PubChem by National Center for Advancing Translational Sciences (NCATS).
